Composite z-score and z-score data for 15 molecules are collected here from PubChem BioAssay.

For assay [1], the system named is Wnt5a (protein binding on small-molecule microarray). Kind of assay: Wnt5a binders on small-molecule microarray, primary screen, biophysical, 635/667 nm fluorescence (AID 1142).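 Further: fluorescence read at 667 nm with signal to noise per printed feature.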 The conditions noted are these: 635 nm fluorescence, higher = more signal.
A short description of assay [2]: cell viability in Huh7 cells, primary screen, cytotoxicity control for HCV replication inhibitor project, CellTiter-Glo luminescence, basal, 48 h (AID 1143).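 Further: Huh7 hepatoma cells carrying a hepatitis C replication reporter with no stimulus; test concentration not given here.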 The note with it: Huh7 HCV replicon, higher = more signal, called active from +8 up or from −8 down.
Assay [3] in a line: P. aeruginosa biofilm formation inhibitors, primary screen, PAO1 strain, BacTiter-Glo luminescence, LB-PBS (AID 1144). The conditions noted are these: 12 h, higher = more signal.
Assay [4] can be described thus: CREB reporter modulators without forskolin, primary screen, cell-based, PC12, CRE-LacZ reporter, unstimulated (AID 1145). The note with it: no forskolin, luminescence, 4.5 h, higher = more signal, called active from +8 up or from −8 down.
Assay [5] is described as follows: CREB reporter modulators under forskolin, primary screen, cell-based, PC12, CRE-LacZ reporter, forskolin-stimulated (AID 1146).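 Further: PC12 cells with 6xCRE LacZ reporter stimulated by forskolin 10 µM; beta-galactosidase reporter signal reflecting CREB driven transcription.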 The conditions noted are these: luminescence, 4.5 h, higher = more signal, called active from +8 up or from −8 down.
In assay [6] the target is Streptavidin (Streptomyces avidinii) (UniProt P22629). Kind of assay: streptavidin binders on small-molecule microarray, primary screen, artefact control for SMM compound annotation, biophysical, 635/667 nm fluorescence (AID 1147).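 Further: signal reflects streptavidin binding to arrayed compounds as a control protein.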 The note with it: streptavidin binding, higher = more signal.
Streptavidin (Streptomyces avidinii), sequence (P22629 whole entry, looked up): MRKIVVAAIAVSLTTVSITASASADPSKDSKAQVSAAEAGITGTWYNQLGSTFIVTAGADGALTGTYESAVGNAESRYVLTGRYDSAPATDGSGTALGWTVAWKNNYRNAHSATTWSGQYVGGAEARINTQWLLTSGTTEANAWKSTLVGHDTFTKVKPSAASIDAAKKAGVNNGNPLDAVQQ
The nature of assay [7]: small-molecule binders of probe aInhba, primary screen, biochemical, small-molecule microarray, 635/667 nm fluorescence (AID 1148).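 Further: score merges 667nm spot fluorescence with signal-to-noise for antibody binding to printed compounds.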 The note with it: higher = more signal.
Assay [8] deals with Torsin-1A (Homo sapiens) (UniProt O14656). As to the kind of experiment: torsin A binders from cell lysate, primary screen, small-molecule microarray, wild-type, 635/667 nm (AID 1149). The conditions noted are these: COS7 hTOR1A-WT lysate, 635 nm fluorescence, higher = more signal.
Torsin-1A (Homo sapiens), sequence (O14656 whole entry, looked up): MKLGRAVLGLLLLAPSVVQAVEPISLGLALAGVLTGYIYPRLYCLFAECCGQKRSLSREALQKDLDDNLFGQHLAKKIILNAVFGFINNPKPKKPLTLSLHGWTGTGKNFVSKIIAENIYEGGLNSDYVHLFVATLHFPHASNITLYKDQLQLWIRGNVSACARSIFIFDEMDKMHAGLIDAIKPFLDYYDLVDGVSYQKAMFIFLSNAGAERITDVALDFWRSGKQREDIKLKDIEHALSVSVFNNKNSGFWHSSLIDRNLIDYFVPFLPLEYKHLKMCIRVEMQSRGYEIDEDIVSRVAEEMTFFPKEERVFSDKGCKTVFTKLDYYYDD
The target is the same in assay [9]. As to the kind of experiment: small-molecule binders of mutant TOR1A in lysate, primary screen, cell lysate, small-molecule microarray, COS7 lysate, 635/667 nm fluorescence (AID 1150).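 Further: score pools 667 nm emission and signal to noise measuring lysate protein binding.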 The conditions noted are these: COS7 hTOR1A mutant lysate, 635 nm fluorescence, higher = more signal.
Assay [10] concerns Sonic hedgehog protein (Shh). Kind of assay: small-molecule binders of Shh protein, primary screen, biochemical, small-molecule microarray, 635/667 nm fluorescence (AID 1151).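 Further: Shh protein binding to compounds spotted on small-molecule microarray slides; score combines spot fluorescence intensity with signal-to-noise across triplicate slides.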 The note with it: small-molecule microarray binding, 635 nm fluorescence; higher = more signal.

Structures are written as SMILES. Calls of active or inactive are those of the source. Unless noted, how the calls were made is not given here.

Regarding `O=C1O[C@H](c2ccccc2)[C@H](c2ccccc2)N2[C@H]1[C@@H](C(=O)Nc1nc3ccccc3s1)[C@]1(C(=O)Nc3ccccc31)[C@H]2c1ccc(O)cc1`, the composite z-score in assay [1] was 0.0365; in assay [6] it was 1.2; in assay [7] it was -0.0736; with Torsin-1A (Homo sapiens) [8], -0.0245; with Torsin-1A (Homo sapiens) [9] it was 0.414; in assay [10], 1.51. The z-score in assay [2] is -1.69 (inactive); in [3], -0.363 (inactive); in assay [4] it was 0.478 (inactive); in assay [5], 0.757 (inactive).

For `C=C(CCCC)C(=O)CC[C@H](OC(=O)c1cccnc1)c1cccc(OCCO)c1`, the composite z-score is 0.54 in [1]; 0.0158 in [6]; -0.231 in assay [7]; 0.524 in the assay with Torsin-1A (Homo sapiens) [8]; 0.186 with Torsin-1A (Homo sapiens) [9]; 1.12 in assay [10]. In addition, the z-score is -0.293 (inactive) in [2], -0.0707 (inactive) in [3], 11 (active) in assay [4] and 0.189 (inactive) in [5].

`CC(C)NC(=O)[C@@H]1c2ccccc2C(=O)N(Cc2ccccc2Cl)[C@H]1c1ccc(CO)cc1`: the composite z-score is -0.243 in [1]; -0.418 in assay [6]; -0.179 in assay [7]; 0.267 with Torsin-1A (Homo sapiens) [8]; 0.343 with Torsin-1A (Homo sapiens) [9]; 0.0599 in assay [10]. Further, the z-score in assay [2] was -0.485 (inactive); in [3], 0.471 (inactive); in [4], 0.145 (inactive); in assay [5], -0.47 (inactive).

With `COc1ccc([Si](C)(C)[C@@H]2[C@@H](CCn3cc([C@H](O)c4ccccc4)nn3)O[C@]3(C(=O)N(Cc4cccc(N5CCOC5=O)c4)c4ccccc43)[C@H]2C)cc1`, the composite z-score was -0.105 in assay [1]; -0.469 in assay [6]; -0.292 in assay [7]; -0.568 with Torsin-1A (Homo sapiens) [8]; -0.668 in the assay with Torsin-1A (Homo sapiens) [9]; -0.98 in [10]. Further, the z-score in assay [2] was -1.08 (inactive); in assay [3], -1.69 (inactive); in assay [4] it was 0.134 (inactive); in [5] it was -1.36 (inactive).

Turning to `Cc1ccc(S[C@]2(C(=O)O)CC(=O)N(C3Cc4ccccc4C3)[C@@H]2c2ccc(CO)cc2I)cc1`, the composite z-score in assay [1] is -0.227; in assay [6], 0.103; in assay [7] it was -0.0791; in the assay with Torsin-1A (Homo sapiens) [8], -0.594; in the assay with Torsin-1A (Homo sapiens) [9] it was -0.584; in assay [10], -0.439. Further, the z-score in assay [2] was -1.02 (inactive); in assay [3] it was -0.138 (inactive); in assay [4] it was -0.062 (inactive); in assay [5], -0.097 (inactive).

As to `CC(C)(C)OC(=O)CC[C@@]1(C(=O)NCCN2CCOCC2)N=C(c2ccc(OCCCO)cc2)O[C@@H]1c1ccccc1`, the composite z-score was 0.739 in assay [1]; 1.12 in assay [6]; 0.248 in [7]; 0.388 with Torsin-1A (Homo sapiens) [8]; -0.522 with Torsin-1A (Homo sapiens) [9]; 0.306 in assay [10]. In addition, the z-score in [2] is 0.256 (inactive); in assay [3], 0.174 (inactive); in [4], -1.33 (inactive); in assay [5] it was -0.998 (inactive).

For the molecule `CC(C)N1C(=O)c2ccccc2[C@@H](C(=O)NCCCN(C)C)[C@@H]1c1ccc(CO)cc1`, the composite z-score in [1] is -0.0882; in assay [6], -0.418; in [7], 0.0633; in the assay with Torsin-1A (Homo sapiens) [8], -0.0795; with Torsin-1A (Homo sapiens) [9] it was -0.0729; in assay [10] it was -0.589. The z-score in assay [2] is -0.921 (inactive); in [3], -0.282 (inactive); in [4] it was -0.116 (inactive); in assay [5], -0.0135 (inactive).

For `CC(C)C[C@@H]1NC(=O)[C@@H]2C[C@H](C(=O)NCCCCCC[N+](C)(C)C)[C@H](c3ccc(O)cc3)N2C1=O`, the composite z-score was 0.0505 in assay [1]; 0.313 in [6]; -0.0448 in assay [7]; 1.08 with Torsin-1A (Homo sapiens) [8]; 0.767 in the assay with Torsin-1A (Homo sapiens) [9]; 2.03 in [10]. The z-score is 0.0436 (inactive) in assay [2], -0.555 (inactive) in [3], -0.532 (inactive) in assay [4] and 0.0161 (inactive) in [5].

Turning to `[N-]=[N+]=NCc1ccccc1C[C@]1(C(=O)O)N=C(c2ccc(OCCCO)cc2)O[C@H]1c1ccccc1`, the composite z-score in [1] is 0.0352; in [6], 0.807; in assay [7], 0.0566; with Torsin-1A (Homo sapiens) [8], 1.8; with Torsin-1A (Homo sapiens) [9], 1.99; in [10] it was -0.474. For the same molecule, the z-score in assay [2] is -0.881 (inactive); in [3] it was -0.556 (inactive); in assay [4], -0.79 (inactive); in [5] it was 2.11 (inactive).

With `CCCCC=C[C@@H](NC(=O)c1cccs1)c1ccccc1`, the composite z-score was 0.0001 in assay [1]; 0.801 in [6]; 0.261 in assay [7]; 0.0798 in the assay with Torsin-1A (Homo sapiens) [8]; 0.454 with Torsin-1A (Homo sapiens) [9]; -0.216 in [10]. Also, the z-score in assay [2] is -2.49 (inactive); in assay [3], 0.15 (inactive); in assay [4] it was -0.951 (inactive); in [5], -0.548 (inactive).

Take `COCC(=C=CC[C@H](O)c1ccc(OCCO)cc1)C[C@H](O)c1cc(Cl)cc(Cl)c1O`: the composite z-score turned out to be 0.635 in [1]; 0.169 in assay [6]; 0.0849 in assay [7]; 1.06 with Torsin-1A (Homo sapiens) [8]; 0.3 with Torsin-1A (Homo sapiens) [9]; 2.26 in assay [10]. Further, the z-score is -7.94 (inactive) in [2], -0.984 (inactive) in assay [3], 11.1 (active) in assay [4] and 0.96 (inactive) in assay [5].

On to `COc1ccc(C#Cc2ccc3c(c2)[C@]2(C(=O)N3)[C@H](c3ccc(O)cc3)N3[C@H](c4ccccc4)[C@H](c4ccccc4)OC(=O)[C@H]3[C@@H]2C(=O)N2CCCCCCC2)cc1`, for which the composite z-score was 1.12 in assay [1]; 1.9 in [6]; 1.43 in assay [7]; 1.55 in the assay with Torsin-1A (Homo sapiens) [8]; 1.43 in the assay with Torsin-1A (Homo sapiens) [9]; 2.09 in assay [10]. Also, the z-score is -3.96 (inactive) in assay [2], -1.42 (inactive) in [3], 0.0653 (inactive) in [4] and -0.648 (inactive) in assay [5].

Take `O=C1C[C@]2(c3ccc([N+](=O)[O-])cc3)C(=O)N(CC(F)(F)F)c3cc(CO)ccc3[C@H]2N1CC12CC3CC(CC(C3)C1)C2`: the composite z-score in assay [1] is -0.171; in assay [6], -0.143; in assay [7], 0.0091; in the assay with Torsin-1A (Homo sapiens) [8], -0.662; with Torsin-1A (Homo sapiens) [9] it was -0.156; in [10], 0.277. Further, the z-score is -1.89 (inactive) in assay [2], -0.892 (inactive) in assay [3], -0.698 (inactive) in [4] and 0.0632 (inactive) in assay [5].

`C=CCOC(=O)[C@H]1[C@@H]2C(=O)O[C@@H](c3ccccc3)[C@@H](c3ccccc3)N2[C@@H](c2ccc(OCCOC(=O)[C@@H]3C[C@@H]4C(=O)N5CCC[C@H]5C(=O)N4[C@@H]3c3ccc(O)cc3)cc2)[C@]12C(=O)Nc1ccccc12`: the composite z-score in assay [1] was 1.06; in assay [6] it was -0.244; in assay [7], -0.0963; with Torsin-1A (Homo sapiens) [8], 0.529; in the assay with Torsin-1A (Homo sapiens) [9] it was 0.853; in [10], 1.23. Also, the z-score in assay [2] is -0.496 (inactive); in assay [3] it was -0.506 (inactive); in assay [4], 0.0124 (inactive); in assay [5], -0.72 (inactive).

For `O=C(CS)NCCCCCCNC(=O)[C@@H]1C[C@@H]2C(=O)N3CCC[C@H]3C(=O)N2[C@@H]1c1ccc(O)cc1`, the composite z-score is 0.133 in assay [1]; -0.974 in [6]; -0.129 in assay [7]; 0.971 with Torsin-1A (Homo sapiens) [8]; 1.1 with Torsin-1A (Homo sapiens) [9]; 0.881 in [10]. For the same molecule, the z-score is 0.589 (inactive) in assay [2], 0.178 (inactive) in assay [3], -0.39 (inactive) in assay [4] and -0.972 (inactive) in [5].
